Test [1] has as its target Casein kinase I isoform gamma-2 (Homo sapiens) (UniProt P78368). Conditions: at 1 µM.
In test [2] the target is Casein kinase I isoform gamma-3 (Homo sapiens) (UniProt Q9Y6M4). The conditions noted are these: at 0.1 µM.
Test [3] shares this target. The conditions noted are these: at 1 µM.
Test [4] addresses Cyclin-dependent kinase 1 (Homo sapiens) (UniProt P06493). Conditions: at 0.1 µM.
The target is the same in test [5]. The conditions noted are these: at 1 µM.
The target in test [6] is Cyclin-dependent kinase 2 (Homo sapiens) (UniProt P24941). Conditions: at 0.1 µM.
For test [7] the target is unchanged. Conditions: at 1 µM.
The target is the same in test [8]. The conditions noted are these: at 0.1 µM. The source holds these as a separate data set.
Test [9] has the same target. Conditions: at 1 µM. This is another data set of the same source.
The target of test [10] is T1, CDK3/Cyclin E (Homo sapiens) (UniProt P24864+Q00526). Conditions: at 0.1 µM.
T1 sequence (P24864 whole entry, looked up): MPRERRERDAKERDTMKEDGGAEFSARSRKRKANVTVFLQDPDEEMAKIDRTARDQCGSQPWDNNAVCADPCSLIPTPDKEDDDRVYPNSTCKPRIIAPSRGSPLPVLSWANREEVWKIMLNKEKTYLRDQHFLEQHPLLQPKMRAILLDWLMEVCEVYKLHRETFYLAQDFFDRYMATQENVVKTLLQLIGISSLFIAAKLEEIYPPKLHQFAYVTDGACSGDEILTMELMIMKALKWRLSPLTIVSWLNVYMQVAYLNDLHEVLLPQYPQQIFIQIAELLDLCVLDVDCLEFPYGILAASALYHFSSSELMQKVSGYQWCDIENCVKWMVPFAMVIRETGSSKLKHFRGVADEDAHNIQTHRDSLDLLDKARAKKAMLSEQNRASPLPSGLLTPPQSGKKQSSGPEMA
T1 sequence (Q00526 whole entry, looked up): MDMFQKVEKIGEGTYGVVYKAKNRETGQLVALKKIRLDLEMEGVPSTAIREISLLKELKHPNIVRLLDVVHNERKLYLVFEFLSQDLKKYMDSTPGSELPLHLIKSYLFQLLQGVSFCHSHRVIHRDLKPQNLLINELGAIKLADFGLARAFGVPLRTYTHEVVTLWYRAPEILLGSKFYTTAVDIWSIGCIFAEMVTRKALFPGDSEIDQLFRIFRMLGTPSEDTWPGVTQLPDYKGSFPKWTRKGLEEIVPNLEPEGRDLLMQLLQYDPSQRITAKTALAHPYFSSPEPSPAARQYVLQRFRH
In test [11] the target is T1, CDK3/Cyclin E (Homo sapiens). The conditions noted are these: at 1 µM.
Test [12] deals with Cyclin-dependent kinase 4 (Homo sapiens) (UniProt P11802). The conditions noted are these: at 0.1 µM.
Chain of Cyclin-dependent kinase 4 (Homo sapiens) (P11802 whole entry): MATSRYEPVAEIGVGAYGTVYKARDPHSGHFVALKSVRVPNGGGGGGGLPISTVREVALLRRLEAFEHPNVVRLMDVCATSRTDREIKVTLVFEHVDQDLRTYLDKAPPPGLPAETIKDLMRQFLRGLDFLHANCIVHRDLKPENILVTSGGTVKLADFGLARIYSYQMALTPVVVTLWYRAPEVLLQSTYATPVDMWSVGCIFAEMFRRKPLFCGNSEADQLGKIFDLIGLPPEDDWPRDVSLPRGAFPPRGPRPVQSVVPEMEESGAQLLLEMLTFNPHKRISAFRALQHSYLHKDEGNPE
Test [13] shares this target. The conditions noted are these: at 1 µM.
In test [14] the target is Cyclin-dependent kinase 5 (Homo sapiens) (UniProt Q00535). Conditions: at 0.1 µM.
Chain of Cyclin-dependent kinase 5 (Homo sapiens) (Q00535 whole entry, looked up): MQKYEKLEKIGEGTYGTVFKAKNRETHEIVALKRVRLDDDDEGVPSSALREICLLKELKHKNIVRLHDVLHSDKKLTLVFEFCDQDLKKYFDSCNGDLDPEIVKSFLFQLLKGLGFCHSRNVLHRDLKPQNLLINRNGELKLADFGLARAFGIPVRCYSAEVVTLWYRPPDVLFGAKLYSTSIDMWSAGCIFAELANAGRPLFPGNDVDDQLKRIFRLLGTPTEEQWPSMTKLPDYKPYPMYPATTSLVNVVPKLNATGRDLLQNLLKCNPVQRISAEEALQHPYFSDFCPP
For test [15] the target is unchanged. Conditions: at 1 µM.
Test [16] concerns the target Cyclin-dependent kinase 6 (Homo sapiens) (UniProt Q00534). Conditions: at 0.1 µM.
The target is the same in test [17]. The conditions noted are these: at 1 µM.
Test [18] addresses Dual specificity protein kinase CLK2 (Homo sapiens) (UniProt P49760). The conditions noted are these: at 0.1 µM.
For test [19] the target is unchanged. The conditions noted are these: at 1 µM.
Test [20] deals with Dual specificity protein kinase CLK3 (Homo sapiens) (UniProt P49761). Conditions: at 0.1 µM.
Chain of Dual specificity protein kinase CLK3 (Homo sapiens) (P49761 whole entry, looked up): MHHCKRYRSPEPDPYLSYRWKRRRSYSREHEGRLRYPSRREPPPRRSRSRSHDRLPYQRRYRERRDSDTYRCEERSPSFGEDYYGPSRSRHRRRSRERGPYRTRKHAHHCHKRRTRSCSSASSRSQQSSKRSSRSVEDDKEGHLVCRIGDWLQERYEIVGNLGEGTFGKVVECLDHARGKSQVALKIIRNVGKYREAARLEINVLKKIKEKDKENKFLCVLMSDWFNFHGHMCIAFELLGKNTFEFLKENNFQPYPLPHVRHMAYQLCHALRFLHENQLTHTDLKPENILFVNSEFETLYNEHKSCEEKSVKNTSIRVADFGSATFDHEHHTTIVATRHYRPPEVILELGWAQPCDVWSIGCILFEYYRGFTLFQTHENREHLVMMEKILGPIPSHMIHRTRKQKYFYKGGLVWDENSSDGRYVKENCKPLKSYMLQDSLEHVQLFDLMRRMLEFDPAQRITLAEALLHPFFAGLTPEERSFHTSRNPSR

Chain of Cyclin-dependent kinase 6 (Homo sapiens) (Q00534 whole entry): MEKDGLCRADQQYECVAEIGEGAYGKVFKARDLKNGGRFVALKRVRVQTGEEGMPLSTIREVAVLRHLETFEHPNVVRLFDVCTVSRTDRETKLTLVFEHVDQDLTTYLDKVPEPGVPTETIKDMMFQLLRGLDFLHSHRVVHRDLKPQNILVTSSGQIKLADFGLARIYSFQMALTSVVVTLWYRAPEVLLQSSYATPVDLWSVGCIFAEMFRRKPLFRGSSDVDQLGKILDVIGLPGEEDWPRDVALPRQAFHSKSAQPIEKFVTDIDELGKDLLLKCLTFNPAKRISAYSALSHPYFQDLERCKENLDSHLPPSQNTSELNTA
Chain of Dual specificity protein kinase CLK2 (Homo sapiens) (P49760 whole entry, looked up): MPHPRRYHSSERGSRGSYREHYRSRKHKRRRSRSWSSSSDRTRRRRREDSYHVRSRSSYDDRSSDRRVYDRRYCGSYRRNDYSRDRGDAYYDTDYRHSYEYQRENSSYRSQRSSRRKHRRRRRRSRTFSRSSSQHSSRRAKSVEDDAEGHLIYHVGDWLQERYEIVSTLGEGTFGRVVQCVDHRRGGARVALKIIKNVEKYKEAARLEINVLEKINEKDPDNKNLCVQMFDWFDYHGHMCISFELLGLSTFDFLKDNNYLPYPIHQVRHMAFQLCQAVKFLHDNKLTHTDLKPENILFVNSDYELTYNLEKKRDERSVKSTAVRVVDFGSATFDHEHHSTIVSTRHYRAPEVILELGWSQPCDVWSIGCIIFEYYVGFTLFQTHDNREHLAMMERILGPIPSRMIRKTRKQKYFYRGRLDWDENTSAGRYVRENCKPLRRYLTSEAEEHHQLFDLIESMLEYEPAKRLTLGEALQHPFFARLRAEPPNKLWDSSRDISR
Chain of Casein kinase I isoform gamma-2 (Homo sapiens) (P78368 whole entry, looked up, canonical isoform): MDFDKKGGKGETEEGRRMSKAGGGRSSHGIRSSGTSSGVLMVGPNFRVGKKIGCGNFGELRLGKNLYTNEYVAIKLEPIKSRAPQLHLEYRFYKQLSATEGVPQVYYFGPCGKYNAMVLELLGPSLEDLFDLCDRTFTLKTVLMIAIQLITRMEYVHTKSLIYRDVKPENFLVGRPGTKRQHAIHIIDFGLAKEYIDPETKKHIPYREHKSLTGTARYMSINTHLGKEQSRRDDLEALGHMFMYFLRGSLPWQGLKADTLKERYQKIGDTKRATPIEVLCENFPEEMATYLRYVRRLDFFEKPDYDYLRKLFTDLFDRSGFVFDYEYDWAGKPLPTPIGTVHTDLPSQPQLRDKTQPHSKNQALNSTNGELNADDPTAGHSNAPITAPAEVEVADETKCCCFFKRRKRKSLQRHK
Chain of Cyclin-dependent kinase 1 (Homo sapiens) (P06493 whole entry, looked up): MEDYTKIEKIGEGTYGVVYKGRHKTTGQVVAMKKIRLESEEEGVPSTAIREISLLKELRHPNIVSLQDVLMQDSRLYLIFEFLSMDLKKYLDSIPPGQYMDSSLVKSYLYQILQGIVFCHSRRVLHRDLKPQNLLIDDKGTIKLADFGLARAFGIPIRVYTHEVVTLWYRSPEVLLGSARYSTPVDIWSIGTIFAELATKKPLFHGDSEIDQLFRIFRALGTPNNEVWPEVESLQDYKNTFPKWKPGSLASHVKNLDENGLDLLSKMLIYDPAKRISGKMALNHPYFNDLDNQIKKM
Chain of Casein kinase I isoform gamma-3 (Homo sapiens) (Q9Y6M4 whole entry, looked up, canonical isoform): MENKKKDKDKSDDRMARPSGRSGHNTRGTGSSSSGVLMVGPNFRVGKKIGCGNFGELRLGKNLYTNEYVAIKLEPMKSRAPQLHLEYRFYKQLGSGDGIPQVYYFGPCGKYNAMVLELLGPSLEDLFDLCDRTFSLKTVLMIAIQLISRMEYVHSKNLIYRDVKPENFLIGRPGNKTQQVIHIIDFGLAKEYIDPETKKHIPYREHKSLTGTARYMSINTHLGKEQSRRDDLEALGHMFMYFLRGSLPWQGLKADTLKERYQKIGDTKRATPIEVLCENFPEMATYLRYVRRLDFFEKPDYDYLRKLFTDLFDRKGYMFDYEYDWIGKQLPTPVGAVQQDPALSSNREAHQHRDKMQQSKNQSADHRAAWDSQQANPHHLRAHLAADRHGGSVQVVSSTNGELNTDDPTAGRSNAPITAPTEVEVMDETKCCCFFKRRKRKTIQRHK

For `CCn1c(-c2nonc2N)nc2cnc(Oc3cccc(NC(=O)c4ccc(N(C)C)cc4)c3)cc21`, the inhibition in test [1] turned out to be 1.09%; in test [2], 0.95%; in test [3], 0.52%; in test [4] it was 0.43%; in test [5], 0.67%; in test [6], 1.74%. Besides, the inhibition is 8.52% in [7]; 1.65% in test [8]; 2.7% in test [9]; -1.33% in test [10]; -1.3% in test [11]; 1.81% in test [12]. Moreover, the inhibition was 1.34% in test [13]; 0.66% in test [14]; 1.93% in test [15]; -1.64% in [16]; 1.62% in test [17]; -0.04% in [18]. Further, the inhibition in [19] stood at 1.15%; in [20] it was 0.38%.

Take `c1ccc(COc2ccc(Nc3ncnc4ccc(-c5ccco5)cc34)cc2)cc1`: the inhibition in test [1] turned out to be 0.91%; in [2], 0.33%; in test [3], 1.68%; in [4], 0.19%; in [5], 2.26%; in test [6], 1.69%. In addition, the inhibition in test [7] is 1.48%; in test [8], 0.66%; in test [9] it was 2.25%; in [10], 0.53%; in [11] it was -1.75%; in [12], -0.08%. Further, the inhibition in test [13] was 2.95%; in test [14] it was 0.18%; in [15] it was 1.53%; in test [16], -2.29%; in test [17], -1.6%; in [18] it was 0.31%. In addition, the inhibition in test [19] and in test [20] was -0.79% in each case.

As for `NS(=O)(=O)c1ccc(N/N=C2\C(=O)Nc3ccc4ncccc4c32)cc1`, the inhibition was found to be 7.05% in [1]; 1.94% in test [2]; 12.7% in [3]; 61.3% in test [4]; 80.5% in test [5]; 93.4% in test [6]. The inhibition was found to be 86.6% in test [7]; 83.1% in test [8]; 84.3% in test [9]; 79.7% in test [10]; 99.2% in [11]; 48% in [12]. Also, the inhibition in test [13] is 76.2%; in test [14] it was 79%; in test [15], 83.4%; in test [16], 53.5%; in test [17], 81.4%; in test [18], 19.3%. In addition, the inhibition was found to be 72.3% in test [19] and 2.36% in test [20].

Consider `CNC(=O)c1cc(-c2ccc(F)cc2)cc(-c2ccc(S(=O)(=O)N3CCCC3)cc2)c1N`, for which the inhibition is 2.38% in test [1]; 3.27% in test [2]; 0.61% in test [3]; -0.56% in test [4]; 1.19% in [5]; 1% in test [6]. The inhibition was 1.91% in test [7]; 2.41% in test [8]; 3.39% in test [9]; -1.31% in test [10]; -2.51% in test [11]; 1.65% in [12]. For the same compound, the inhibition in [13] was 2.17%; in [14] it was 0.12%; in test [15], 1.55%; in test [16], -2.1%; in test [17], -3.59%; in [18], 1.77%. Besides, the inhibition in [19] was found to be 2.42%; in test [20], 0.69%.

Regarding `Clc1ccc(-c2nn3ncccc3c2-c2ccnc(Nc3ccccc3)n2)cc1`, the inhibition turned out to be 1.83% in [1]; 1.6% in test [2]; 4.02% in test [3]; 0.56% in [4]; 1.32% in test [5]; 1.43% in [6]. The inhibition in test [7] was 3.91%; in [8], 1.3%; in [9], 2.48%; in test [10], 1.03%; in test [11], -0.36%; in [12], 1.45%. Besides, the inhibition is 2.58% in test [13]; 0.66% in test [14]; 1.41% in test [15]; 1.16% in test [16]; 4.53% in [17]; -0.96% in [18]. Besides, the inhibition in test [19] turned out to be 1.58%; in test [20], 1.63%.

As to `COc1cccc(-c2c[nH]c3c(N/N=C/c4ccncc4)ncnc23)c1`, the inhibition in [1] turned out to be 4.26%; in test [2], 1.09%; in test [3], 4.42%; in test [4] it was 42%; in [5] it was 74.2%; in test [6], 30.4%. In addition, the inhibition turned out to be 73.7% in [7]; 9.46% in [8]; 45.5% in test [9]; 6.61% in test [10]; 51.3% in test [11]; 10.5% in test [12]. The inhibition was 45.7% in test [13]; 38.8% in test [14]; 73.1% in [15]; 12.2% in test [16]; 51.4% in [17]; 2.83% in test [18]. Besides, the inhibition in [19] came out at 20.4%; in [20] it was 2.11%.

In the case of `Fc1cccc(COc2ccc(Nc3ncnc4sc(-c5ccco5)cc34)cc2Cl)c1`, the inhibition is 4.82% in [1]; 3.95% in test [2]; 3.97% in test [3]; -1.09% in [4]; 1.41% in test [5]; 2.79% in test [6]. Further, the inhibition was 2.68% in [7]; 3.66% in [8]; 6.69% in test [9]; -0.59% in [10]; -1.8% in test [11]; 3.4% in test [12]. The inhibition in test [13] is 5.13%; in [14], -0.01%; in [15] it was 2.77%; in test [16] it was 0.43%; in test [17], -0.36%; in test [18] it was 1.15%. Moreover, the inhibition in test [19] was -0.23%; in test [20], 0.59%.

As for `CN1CCC(n2cnc(-c3ccc(F)cc3)c2-c2ccnc(Nc3ccccc3)n2)CC1`, the inhibition in test [1] is 35.2%; in test [2], 12.4%; in [3], 61.7%; in test [4] it was 0.37%; in test [5] it was 2.52%; in [6], 0.89%. In addition, the inhibition in test [7] was -0.3%; in test [8], 1.14%; in [9], 2.14%; in test [10] it was 2.38%; in test [11], -2.19%; in test [12] it was 1.36%. Also, the inhibition in test [13] was 2.55%; in test [14] it was 0.25%; in test [15], 1%; in [16], 3.89%; in test [17], 0.2%; in test [18], 1.64%. Moreover, the inhibition in [19] was 1.56%; in [20], 0.75%.

`CCN(CC)S(=O)(=O)c1ccc(OC)c(Nc2ncc(-c3ccccc3)o2)c1`: the inhibition in [1] was -0.29%; in [2], -0.78%; in [3], 1.34%; in test [4] it was 0.99%; in test [5] it was 5.32%; in test [6], 2.02%. The inhibition in test [7] was 5.22%; in test [8], 3.09%; in test [9], 3.61%; in [10], 1.42%; in test [11] it was -0.01%; in [12] it was 1.62%. Also, the inhibition in test [13] turned out to be 2.74%; in test [14] it was 0.99%; in test [15], 2.21%; in test [16], 5.19%; in [17] it was 2.95%; in test [18] it was 4.15%. Moreover, the inhibition in [19] was determined as 40.3%; in [20], 0.64%.

Consider `COc1cc(/C=N/Nc2ncnc3[nH]ncc23)ccc1O`, for which the inhibition was 25.1% in test [1]; 3.84% in test [2]; 20% in test [3]; 2.77% in test [4]; 15.8% in test [5]; 3.26% in test [6]. Further, the inhibition in [7] came out at 28.3%; in [8], 4.7%; in test [9], 13.9%; in test [10], 1.56%; in [11], 6.95%; in test [12], 2.99%. Further, the inhibition was determined as 5.18% in test [13]; 2.93% in [14]; 16.3% in test [15]; 10.4% in test [16]; 15.9% in test [17]; 2.37% in test [18]. The inhibition turned out to be 28.6% in test [19] and 2.85% in [20].

On to `c1cc(-c2cnn3nc(N4CCOCC4)ccc23)nc(NC2CC2)n1`, for which the inhibition in [1] worked out at 10.4%; in test [2], 2.89%; in test [3] it was 8.91%; in test [4], 2.3%; in [5], 21.7%; in [6], 6.45%. Further, the inhibition in test [7] is 50.7%; in test [8], 9.31%; in [9], 43.2%; in test [10], 2.41%; in test [11], 17.4%; in test [12], 15%. The inhibition in test [13] was 57.8%; in test [14], 2.71%; in test [15], 23.3%; in [16], 11.8%; in test [17], 30.7%; in [18], 9.32%. Besides, the inhibition stood at 52% in test [19] and 1.88% in test [20].
